Screens from PubChem.
PI5P4K alpha inh: PI5P4K alpha (human) kinase inhibition | P48426 | PI5P4Kalpha enzyme, ADP-Glo luminescence, 60 min; hits give low values | max response, % | actives 1.2% (n = 330,000) | AID 652105; active = max response of -50% or lower; inconclusive = between -30% and -50%; inactive = -30% or higher; also: value at the top dose of about 77 µM
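Enzyme plus substrate dispensed, test compounds pinned in, then ATP (5 microM final) added. After 60 min at RT, ADP-Glo reagent 1 for 45 min and reagent 2 for 30 min preceded luminescence imaging.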
USP1 inh: blocks the human USP1/UAF1 deubiquitinase complex. recombinant USP1/UAF1, Ub-Rhodamine cleavage fluorescence. Potency, µM (highest dose often 57.1 µM), inactives show top-dose activity change, negative = inhibition, actives largely listed as inhibitors. actives 0.23% (n = 390,000); also: potency is read from the fitted curve at half-maximal effect; nearly all actives have a fitted effect of over 60% in size
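USP1/UAF1 complex (1 nM) preincubated 15 min at room temperature with compound, then Ub-Rho substrate (150 nM final) added. Kinetic fluorescence at 480/540 nm over 6 reads at 60 s intervals; 50 mM HEPES pH 7.8, 0.5 mM EDTA, 0.1 mg/ml BSA, 1 mM TCEP, 0.01% Tween-20.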
PLK1 PBD inh: blocks phosphopeptide binding to human PLK1 polo-box domain | Plk1 PBD binding of FITC phosphopeptide, fluorescence polarization | Potency, µM, without a hit: max response, negative = inhibition, actives largely listed as inhibitors | actives 2.8% (n = 360,000); also: potency is read from the fitted curve at half-maximal effect; series mostly up to about 57 µM; nearly all actives have a fitted effect of over 65% in size
USP2a inh: USP2a (human) protease inhibition; O75604; USP2 core, Ub-CHOP2 coupled fluorogenic reporter, 485/531; Potency, µM (series often up to 38.3 µM), for inactives: at the highest dose activity change, negative = inhibition, actives largely listed as inhibitors; actives 0.01% (n = 330,000);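 also: potency is read from the fitted curve at half-maximal effect; plate controls were DMSO wells for no effect and full inhibition by NEM control for full effect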
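USP2 core (10nM final) preincubated 30min RT with compound in 20mM Tris-HCl pH 8.0, 2mM CaCl2, 2mM beta-mercaptoethanol, 0.05% CHAPS; 25nM Ub-CHOP2 plus 25nM reporter substrate added, fluorescence (Ex485/Em531) read after 60min.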
WRN helicase inh: WRN helicase (human) inhibition | Q14191 | WRN helicase unwinding, fluorescent forked duplex, kinetic | actives 0.46% (n = 360,000) | Potency, µM (highest dose often 114 µM), inactives show at the highest dose activity change, negative = inhibition, actives largely listed as inhibitors; also: potency is read from the fitted curve at half-maximal effect; nearly all actives have a fitted effect of over 55% in size
Target sequence (Q14191 whole entry, looked up): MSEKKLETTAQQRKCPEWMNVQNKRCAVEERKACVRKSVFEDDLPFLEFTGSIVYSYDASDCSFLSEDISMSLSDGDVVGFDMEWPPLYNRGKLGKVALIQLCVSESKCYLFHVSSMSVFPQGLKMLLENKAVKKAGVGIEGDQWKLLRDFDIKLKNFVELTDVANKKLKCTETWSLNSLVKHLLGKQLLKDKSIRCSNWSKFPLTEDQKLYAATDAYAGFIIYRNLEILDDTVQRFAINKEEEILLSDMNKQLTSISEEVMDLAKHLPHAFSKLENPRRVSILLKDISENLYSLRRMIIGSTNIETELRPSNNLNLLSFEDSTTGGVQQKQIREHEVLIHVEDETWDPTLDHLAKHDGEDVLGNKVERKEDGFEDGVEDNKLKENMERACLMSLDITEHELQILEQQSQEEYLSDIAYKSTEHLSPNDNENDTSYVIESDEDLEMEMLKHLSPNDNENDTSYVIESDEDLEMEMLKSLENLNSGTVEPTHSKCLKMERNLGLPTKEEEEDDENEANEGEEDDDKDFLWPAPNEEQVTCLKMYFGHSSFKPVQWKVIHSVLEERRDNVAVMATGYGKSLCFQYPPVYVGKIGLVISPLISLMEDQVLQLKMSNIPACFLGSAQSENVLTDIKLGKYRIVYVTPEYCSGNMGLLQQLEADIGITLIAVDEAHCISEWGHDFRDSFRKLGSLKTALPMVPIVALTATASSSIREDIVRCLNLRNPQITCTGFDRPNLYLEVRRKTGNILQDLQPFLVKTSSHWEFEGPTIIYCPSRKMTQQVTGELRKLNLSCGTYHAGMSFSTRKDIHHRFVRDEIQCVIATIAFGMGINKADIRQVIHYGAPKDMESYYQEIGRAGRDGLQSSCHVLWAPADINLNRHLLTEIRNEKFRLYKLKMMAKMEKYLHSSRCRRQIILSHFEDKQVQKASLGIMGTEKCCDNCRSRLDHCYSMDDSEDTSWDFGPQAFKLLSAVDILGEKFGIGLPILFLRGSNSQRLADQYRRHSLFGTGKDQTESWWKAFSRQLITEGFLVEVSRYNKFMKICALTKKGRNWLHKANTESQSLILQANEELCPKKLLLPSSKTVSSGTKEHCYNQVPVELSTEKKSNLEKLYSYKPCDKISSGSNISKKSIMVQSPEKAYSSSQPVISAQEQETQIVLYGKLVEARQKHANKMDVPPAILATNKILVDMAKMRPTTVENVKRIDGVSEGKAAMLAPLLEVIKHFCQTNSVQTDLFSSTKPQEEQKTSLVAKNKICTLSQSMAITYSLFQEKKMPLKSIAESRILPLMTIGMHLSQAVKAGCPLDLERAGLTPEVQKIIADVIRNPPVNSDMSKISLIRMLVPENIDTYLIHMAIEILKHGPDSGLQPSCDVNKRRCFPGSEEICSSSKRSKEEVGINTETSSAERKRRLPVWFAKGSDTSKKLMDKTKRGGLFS
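Fluorescence dequenching readout, ex 525 nm/em 598 nm, kinetic mode: forked duplex DNA (100 nM final) with adjacent fluorophore and quencher unwound by WRN (20 nM final) with 2 mM ATP. Compound preincubation 15 min, room temperature.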
TbPYK confirm: Trypanosoma brucei pyruvate kinase inhibition, cherry-pick confirmation; shares compounds with PLK1 PBD inh; actives 67% (n = 890); recombinant TbPYK, Kinase-Glo ATP luminescence; Potency, µM (top dose mostly 76.9 µM), without a hit: at the highest dose activity change, negative = inhibition, actives largely listed as inhibitors; AID 720569; also: potency is read from the fitted curve at half-maximal effect; nearly all actives have a fitted effect of over 70% in size
TbPYK ADP-Glo: orthogonal confirmation of Trypanosoma brucei pyruvate kinase inhibitors | shares compounds with PLK1 PBD inh | recombinant TbPYK, ADP-Glo luminescence, 60 min | actives 62% (n = 890) | AID 720584 | Potency, µM (doses to about 76.9 µM), for the others: top-dose activity change, negative = inhibition, hits mostly inhibitors; also: potency is read from the fitted curve at half-maximal effect; nearly all actives have a fitted effect of over 75% in size
* hit, by the source's call; ? = inconclusive; . = no result shown; [ ] = remark or other dose. In the library only some 3.3% were active in any assay of this set; here they are far more common. Unless noted, calls follow the shape of the dose curve; as a rule, active = well fitted curve in the direction sought with a large enough effect; inconclusive = small, poorly fitted or top-dose-only effect, or another doubt; inactive = no such curve, though single readings can be large; an effect the other way counts as inactive or inconclusive. Unless noted, % is scaled to controls: 0 for no effect and ±100 for the full control effect.

SMILES	PI5P4K alpha inh	USP1 inh	PLK1 PBD inh	USP2a inh	WRN helicase inh	TbPYK confirm	TbPYK ADP-Glo
CCSc1nc2c([nH]1)c(=O)n(C)c(=S)n2C	-27.5	-10.8%	3.36µM*	.	-12.8%	5.01µM*	10µM*
COc1ccc(OC)c(NC2c3ccccc3C(=O)N2Cc2ccc3c(c2)OCO3)c1 (stereo unspecified)	-2.2	-2.0%	-6.8%	-0.1%	-8.4%	?	35.5µM*
O=C(CSc1ccc(-c2nc3ccccc3[nH]2)cn1)N1CCN(C(=O)c2ccco2)CC1	.	-15.8%	29.9µM*	0.5%	?	?	?
Cc1ccc(C(=O)Nc2cc(S(=O)(=O)N3CCOCC3)ccc2N2CCCC2)cc1	-4.4	-24.2%	0.6%	3.8%	0.1%	.	.
Cc1ccc(Nc2nc3ccccc3c(=O)[nH]2)cc1C	0.5	-6.7%	1.3%	1.9%	-3.6%	.	.
O=C(O)/C=C/C(=O)c1ccc2c(c1)NC(=O)CO2	?	-17.4%	?	1.7%	?	15.8µM*	15.8µM*
O=C(O)CCc1ccc(-c2ccc(Cl)cc2)o1	.	-7.7%	?	-0.3%	-18.0%	?	?
Cc1ccc(NC2=C(NC(=O)c3ccccc3)C(=O)c3ccccc3C2=O)cc1Cl	-52.0*	?	26.7µM*	-0.5%	-6.2%	?	?
Cc1ccc(S(=O)(=O)C=CS(=O)(=O)c2ccc(C)cc2)cc1	-11.3	-19.1%	2.67µM*	.	-19.1%	-60.6%	?
CCOC(=O)C1=C(C)N=c2s/c(=C/c3cccc([N+](=O)[O-])c3O)c(=O)n2C1c1ccc(OC)cc1OC (stereo unspecified)	-55.4*	-18.6%	29.9µM*	-2.5%	-32.2%[11.6 µM]	?	-20.2%
O=C1N/C(=C/c2ccc(N3CCOCC3)o2)C(=O)N1c1ccccc1	-9.0	-11.2%	48.9%	-1.1%	?	?	15.8µM*
CCOc1cc2[nH]c(=S)n(Cc3ccc(C(=O)NCCN(CC)CC)cc3)c(=O)c2cc1OCC	3.3	-26.7%	-13.3%	-1.9%	-11.2%	14.1µM*	14.1µM*
Cc1onc(-c2c(F)cccc2Cl)c1C(=O)N1CCCc2ccccc21	3.4	-19.9%	-1.8%	-1.3%	-1.1%	8.91µM*	7.94µM*
CCCC[C@]12Cc3cc(C#N)ccc3C(O1)c1c(c3cc(F)ccc3oc1=O)O2	.	.	.	-6.0%[7.66 µM]	.	.	.
CC[C@@]1(c2ccccc2)C(=O)N(C(=O)OC)N1C(=O)OC	0.2	-30.9%	?	-1.1%	7.5%	.	.
CC1(C)Cc2c(C#N)c(N)sc(=S)c2CS1	?	-11.5%	8.44µM*	-1.7%	?	?	?
COc1ccc2c(C)c(CCC(=O)NCCc3ccccc3OC)c(=O)oc2c1	.	-17.0%	.	.	.	.	.
COc1ccc2c(Sc3ccccc3)c(C(=O)NCCc3ccc(Cl)cc3)[nH]c2c1	.	-10.8%	.	.	.	.	.
CCc1nnc(NS(=O)(=O)c2ccc(NC(=O)c3ccccc3)cc2)s1	0.7	-9.3%	-9.6%	-1.9%	-3.6%	.	.
CCOC(=O)c1ccc(/[N+]([O-])=C/c2ccccc2)cc1	-11.7	-18.0%	21.2µM*	0.3%	2.8%	-26.2%	-10.7%
Cc1ccc(C2=CSC3=NCCN23)c(C)c1	?	-8.4%	?	3.5%	5.5%	12.6µM*	15.8µM*
O=C(/C=C/c1ccc(OCc2cccc(Cl)c2)cc1)N1CCOCC1	13.3	-21.7%	3.0%	0.0%	-6.1%	.	.
O=C1NC(=O)/C(=C\c2ccc(O)cc2O)S1	-91.9*	-22.2%	-26.0%	2.6%	35.5µM*	28.2µM*	28.2µM*
